Screening data deposited in PubChem by National Center for Advancing Translational Sciences (NCATS).
Shown are actives, neighbours in structure and some others; about 19% of the full set was active somewhere.
IL1B secr inh = inhibitors of inflammasome signaling (IL-1 beta secretion); activity change, % at 57.5 µM; THP-1 LPS/ATP IL-1B secretion, AlphaLISA, 16 h; stronger effect = lower value; 4.7% of 360,000 active; in the data active means activity change below about -50%; inconclusive means mostly about -30% to -49%
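Secreted IL-1B measured by AlphaLISA bead assay after 16 h compound exposure of THP-1 cells; compounds (final up to 57.5 uM) added 1 h before LPS (250 ng/mL) and ATP (1.25 mM) stimulation; lower signal means less secretion.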
DT40 TDP1 CPT = growth inhibition of DT40 Tdp1-/-;hTDP1 cells with camptothecin (screen for TDP1 inhibitors) | chicken DT40 Tdp1-/-;hTDP1 cells + 20 nM CPT, ATP luminescence, 48 h | Potency, µM (series often up to 46.2 µM), usual class: inhibitors | 12% of 420,000 active | AID 686979; further: nearly all actives have a fitted effect of over 55% in size
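Cell growth measured by CellTiter-Glo luminescence after a minimum 48 h, 37 C compound exposure with 20 nM CPT in Tdp1-knockout DT40 cells stably expressing hTDP1, seeded 400/well; qHTS titration format.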
DT40 TDP1 no CPT = qHTS for Inhibitors of human tyrosyl-DNA phosphodiesterase 1 (TDP1): qHTS in cells in absence of CPT; DT40 Tdp1-/- hTDP1 cells, no CPT, ATP luminescence, 48 h; Potency, µM (top dose mostly 46.2 µM), usual class: inhibitors; 15% of 420,000 active; AID 686978, 2013; further: nearly all actives have a fitted effect of over 55% in size
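Growth kinetics read by CellTiter-Glo luminescence after ≥48 hr at 37 °C. Cells: DT40 Tdp1-/- stably carrying human TDP1, 400 per well, compound exposure in the absence of CPT (DMSO vehicle).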
HT1080 IDH1KD tx = kills HT-1080 cells with IDH1 knockdown. 2% of 360,000 active. Potency, µM (titrated, usually from 46.1 µM), hits mostly cytotoxic. HT-1080 IDH1 knockdown viability, ATP luminescence, 48 h
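Using the IDH1-knockdown HT-1080 line run in the same batch and compound series as the NT line, viability after 48 h at 37 °C was determined by CellTiter-Glo luminescence and expressed as % activity.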
HT1080NT lethal = kills 2HG-producing HT-1080-NT fibrosarcoma cells | HT-1080-NT fibrosarcoma viability, CellTiter-Glo ATP luminescence, 48 h | Potency, µM (top dose mostly 46.1 µM), usual class: cytotoxic | 1.6% of 360,000 active;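 further: NT is the 2HG producing partner of a matched IDH1 knockdown line; nearly all actives have a fitted effect of over 55% in size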
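Viability of the 2HG-overproducing fibrosarcoma line after 48 hours of compound exposure at 37 degrees C was determined by luminescence with CellTiter-Glo, and concentration-effect curves were then fitted and categorized.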
A number is an active result; i = inactive; ? = inconclusive; nt = no result shown; [ ] = dose if it differs, or a comment. Unless noted, the call rests on the fitted dose curve; in most records, active means well fitted curve in the direction sought with a large enough effect; inconclusive means small, poorly fitted or top-dose-only effect, or another doubt; inactive means no such curve, though single readings can be large; an effect the other way counts as inactive or inconclusive.

SMILES | IL1B secr inh | DT40 TDP1 CPT | DT40 TDP1 no CPT | HT1080 IDH1KD tx | HT1080NT lethal
CCc1ccc(N2CC(C(=O)Nc3ccccc3N3CCCC3)CC2=O)cc1 (stereo not given) | i | 12µM | 12µM | ? | ?
O=C1Nc2ccccc2-n2nnnc2C1N1CCN(CCN2CCOCC2)CC1 (stereo not given) | i | i | i | i | i
O=C1CSC(c2ccc([N+](=O)[O-])cc2)N1Cc1ccccc1 (stereo not given) | i | ? | i | i | i
CCCNC(=S)N1CCC(NC(=O)Nc2ccc(C)cc2)CC1 | i | i | i | i | i
O=c1c2c(nc3c(-c4ccc(Cl)cc4)c[nH]n13)CCCC2 | i | 3.5µM | 4µM | 7.1µM | ?
O=C1C=C(/C=C/c2ccccc2)C[C@@H](c2ccc(F)cc2)C1 | i | ? | ? | i | i
COc1cc2c(c(OC)c1OC)-c1ccc(OC)c(=O)cc1C(NC(=O)c1ccccc1)CC2 (stereo not given) | i | 0.0092µM | 0.0184µM | 0.0206µM | 0.0731µM
Cc1ccc(/C=C/c2onc(C)c2S(=O)(=O)N2CCC(C(=O)NCc3ccc(OC(C)C)cc3)CC2)cc1 | nt | ? | i | nt | nt
COc1ccc(C(C(=O)NC2CCCCC2)N(C(=O)CCl)c2cccc(Cl)c2)cc1 (stereo not given) | -110 | 2.3µM | 1.8µM | 1.6µM | 9.2µM
CC1CN(c2ccc([N+](=O)[O-])c(NCCOc3ccccc3)c2)CC(C)N1 (stereo not given) | -59 | ? | ? | 21µM | 16µM
N#Cc1cccc(NC(=O)c2cc(C3CCCCN3C(=O)c3cccs3)on2)c1 (stereo not given) | i | ? | ? | i | i
O=C(NNC(=O)C12CC3CC(CC(C3)C1)C2)c1cnccn1 | i | ? | ? | i | i
Cc1ccc(NC(=O)[C@H](NC(=O)[C@@H]2Cc3ccccc3CN2)c2ccccc2)c(C)c1 | i | ? | i | i | i
CC(=O)Nc1ccc(NC(=O)C(C)Sc2nc3ccccc3c(=O)n2CC2CCCO2)cc1 (stereo not given) | i | ? | ? | i | i
O=C(N/N=C/c1cccs1)c1cccnc1 | i | i | 23.1µM | i | i
Cc1ccc(-c2cc(C(=O)N(C)Cc3cnn(C)c3C)c3cc(Br)ccc3n2)cc1 | i | 7.31µM | 10.3µM | i | i
Cc1cc(C)cc(NC(=O)c2cccc(C(=O)Nc3cc(C)cc(C)c3)c2)c1 | nt | ? | i | nt | nt
CC(=O)c1ccc(OC(C)C(=O)NCC2(N3CCOCC3)CCCCC2)cc1 (stereo not given) | i | ? | ? | i | i
CN(C)c1ccc(C(CNC(=O)c2ccccc2F)N2CCc3ccccc32)cc1 (stereo not given) | nt | 10µM | ? | nt | nt
CSc1nc2nc(Cl)c(Cl)nc2[nH]1 | i | ? | ? | i | i
COc1ccc(S(=O)(=O)N2CCCCC2)cc1NC(=O)c1ccc(Cl)nc1 | i | ? | i | i | i
COc1cc(C(=O)NC2CCN(C)CC2)ccc1Nc1ncc2c(n1)N(C1CCCC1)CCC(=O)N2C(C)C | i | ? | 16µM | ? | ?
OCCN1CCN(c2nc3ccccc3nc2-c2ccccc2)CC1 | i | i | i | i | i
Cc1ccc(-n2ncc3c(NC4CCCCC4)ncnc32)cc1 | nt | ? | 21µM | nt | nt
CCOc1ccc(OCCC(=O)N(CCOC)c2c(N)n(Cc3ccccc3)c(=O)[nH]c2=O)cc1 | i | i | i | i | i[9.24 µM]
SMILES | IL1B secr inh | DT40 TDP1 CPT | DT40 TDP1 no CPT | HT1080 IDH1KD tx | HT1080NT lethal
CCN(CC)CCNC(=O)c1cc(Nc2ccc(OC)c(OC)c2)nc2ccccc12 | -58.0 | i | i | ? | i
C[C@H]1CN([C@@H](C)CO)C(=O)CCCn2cc(nn2)CO[C@@H]1CN(C)S(=O)(=O)c1ccc(Oc2ccccc2)cc1 | i | i | i | i | i
Fc1cccc(Cl)c1Cn1nnc2c(NCc3ccncc3)ncnc21 | i | 23µM | ? | ? | ?
N/C(=N\C(=S)Nc1ccccc1)c1ccccc1 | i | ? | 16µM | i | i
CCCCN(CC)CCCNC(=S)Nc1ccc2nc(N3CCN(C)CC3)cc(C)c2c1 | -54 | ? | 16µM | ? | 18µM
CCOc1ccc(CNc2cc(C)nc3nc(-c4cccc(C)c4)nn23)cc1OC | nt | ? | 18µM | nt | nt
CCc1ccc(S(=O)(=O)/N=C2\C=C(NS(=O)(=O)c3ccccc3)C(=O)c3ccccc32)cc1 | i | ? | i | i | i
O=C1C[C@@H]2c3c(cccc3CN1Cc1ccccc1Br)C[C@@H](O)[C@H]2O | i | i | i | i | i
Cc1cc2oc(=O)cc(CN3CCCCC3C)c2cc1C (stereo not given) | i | ? | ? | i | ?
CSc1ccccc1OCc1cc(C(=O)N(C)Cc2ccncn2)no1 | i | i | i | i | i
Cc1ccc(NC(=O)NC2CCCCC2)c(C)c1 | i | 1.03µM | 1.16µM | i | i
COc1ccccc1Cc1c(-c2ccc(C)cc2)nc2ccc(Cl)cn12 | -102 | ? | 0.46µM | i | i
Cc1cc(O)c(C(C)C)cc1NC(=O)Nc1cc(Cl)ccc1Cl | i | ? | ? | i | i
CC1(C)CC2(C)CC(=O)C1C(C(=O)O)C2C(=O)O (stereo not given) | i | i | i | i | i
CC1=C(C(=O)NC2CCCc3c2cnn3-c2ccc(F)cc2F)OCCO1 (stereo not given) | i | 21µM | 4.1µM | i | i
CCOC(=O)Cc1c(C)nc2c(-c3ccccc3)c(C)[nH]n2c1=O | i | i | ? | ? | i
CC(C)n1c(=O)c2ccccc2n1Cc1cn(-c2ccccc2)nn1 | i | i | ? | i | i
Cc1ccc(N=Cc2ccc[nH]2)c(O)c1 | i | 20.6µM | ? | i | i
C=CCNCCCCOc1ccc(OCc2ccccc2)cc1 | -51 | ? | 23µM | i | i
Cc1nc(N2CCOCC2)c2cc(-c3ccccc3)sc2n1 | ? | ? | 18.4µM | i | i
COCCN1CCN(C(=O)c2ccc3oc(CCc4ccccc4)nc3c2)CC1 | i | i | i | i | i
COc1cccc(C2N=C(c3ccccc3C)NO2)c1OC (stereo not given) | i | i | i | i | i
COc1cccc(CNC(=O)CSc2ncc3c(n2)-c2cc(Cl)ccc2N(C)S3(=O)=O)c1 | nt | 21µM | ? | nt | nt
COc1ccc(Cl)cc1NC(=O)CN1CCN(Cc2ccccc2)CC1 | i | ? | ? | i | i
COc1cc(OC)cc(-n2nnnc2SCC(=O)N2CCCC2)c1 | i | i | i | i | i
CCn1cc(C(=O)NCc2ccc3c(c2)OCO3)c(=O)c2cc(S(=O)(=O)N(C)C)ccc21 | i | ? | 18.4µM | i | i
Cc1c(CC(=O)N[C@H](C(=O)O)C(C)C)c(=O)oc2cc3c(cc12)CCC(C)(C)O3 | i | ? | 23µM | i | i
COc1cccc(CN2CCCCC2C(=O)O)c1 (stereo not given) | i | i | i | i | i
c1ccc(NC2=Nc3ccccc3CS2)cc1 | i | i | i | i | i
